Consider 40 compounds from PubChem BioAssay (Tox21).

A number with no mark means an inactive call. Activity calls are given as the source filed them. Calls follow the shape of the dose curve; as a rule, active = well fitted curve in the direction sought with a large enough effect in the repeat runs; inconclusive = weak or mixed curves; inactive = flat fitted curve, though single readings scatter.
% is scaled to controls: 0 for no effect and ±100 for the full control effect.

A short description of the assay: qHTS assay to test for compound auto fluorescence at 535 nm (green) in HEK293 cells (AID 720680). The settings on record: green autofluorescence 485/535 nm; series mostly up to 46 µM; fluorescence, % of fluorescein: at the top concentration. The source says:
U.S. Tox21 Program National Center for Advancing Translational Sciences [NCATS] NIH Chemical Genomics Center [NCGC] U.S. Environmental Protection Agency [EPA] National Institutes of Environmental Health Sciences [NIEHS] National Toxicology Program [NTP] U.S. Food and Drug Administration [FDA] Tox21 Assay Overview: Compound auto fluorescence often interferes with screening of the compound library against various biological targets and signaling pathways. Some of these compounds may have fluorophoric properties. Such properties may interfere with the assay outputs resulting in false positives and/or negatives. To decrease such complications and ensure the compound activities are relevant in terms of biological response, the Tox21 10K compound library was screened for auto fluorescence. From the fluorophores used as reporter signals in our screening assays, the auto fluorescence equivalencies of compounds against three fluorophores have been evaluated: Triamterene, Fluorescein and Rose Bengal sodium for blue, green and red fluorescence, respectively. The fluorescence intensities were measured using Excitation/Emission wavelengths at 405/460nm, 485/535nm and 540/590nm for blue, green and red labels, respectively. This assay includes the green fluorescence data.
Tox21 Assay Protocol Summary: 2,000 HEK293 cells in 5 uL of culture medium containing 10% dialyzed FBS per well were dispensed into black wall/clear bottom 1536-well plates using a Multidrop Combi Dispenser (Thermo Scientific). The assay plates were incubated for 4-5 hr at 37C to allow cell attachment to the well bottom, followed by the transfer of 23 nL compound or DMSO vehicle by a pintool work station (Kalypsys, San Diego, CA). After the assay plates were incubated overnight at 37C and 5% CO2, fluorescence intensities in the assay plates were measured by an Envision (PerkinElmer, Shelton, CT) plate reader using three labels for measuring blue, green and red fluorescence at […] 460, 535 and 590nm respectively.
In general terms: Quantitative high-throughput screening tests each substance at several concentrations.
Consider `O=C(O[C@H]1CN2CCC1CC2)N1CCc2ccccc2[C@@H]1c1ccccc1`, for which the “fluorescence, % of fluorescein” value is -0.0234%.
Same read-out and setting: with `CCCCCCCC(=O)CC[C@@H]1[C@@H](C/C=C\CCCC(=O)OC(C)C)[C@@H](O)C[C@H]1O` the figure was 0.0316%; with `CNC(=O)c1c(I)c(C(=O)NCC(=O)Nc2c(I)c(C(=O)O)c(I)c(C(=O)NCCO)c2I)c(I)c(N(C)C(C)=O)c1I`, -0.103%; with `O=C1N=C2SCCN2C(=O)C1Cc1ccc(Cl)cc1` (stereo not given), 0.0078%.
The same measure, in the same setting: then `CC(C)[C@@H](C)/C=C/[C@@H](C)[C@H]1CC[C@H]2/C(=C/C=C3\C[C@@H](O)CC[C@@H]3C)CCC[C@]12C`, with -0.0222%.
Same read-out and setting: with `NCCCC[C@H](NC(=O)[C@@H]1CCCN1C(=O)[C@@H]1CSSC[C@H](N)C(=O)N[C@@H](Cc2ccccc2)C(=O)N[C@@H](Cc2ccccc2)C(=O)N[C@@H](CCC(N)=O)C(=O)N[C@@H](CC(N)=O)C(=O)N1)C(=O)NCC(N)=O` the figure was -0.0259%.
On to `CO/N=C(\C(=O)N[C@@H]1C(=O)N2C(C(=O)OCOC(=O)C(C)(C)C)=C(/C=C\c3scnc3C)CS[C@H]12)c1csc(N)n1`, for which the “fluorescence, % of fluorescein” value was 0.0785%.
Same read-out and setting: with `CCC(=O)OCC(=O)[C@@]1(OC(=O)CC)[C@@H](C)C[C@H]2[C@@H]3CCC4=CC(=O)C=C[C@]4(C)[C@@]3(F)[C@@H](O)C[C@@]21C` the figure was -0.021%; with `C[C@H]1C[C@H]2[C@@H]3CCC4=CC(=O)C=C[C@]4(C)[C@@]3(F)[C@@H](O)C[C@]2(C)[C@@]1(O)C(=O)CCl`, -0.0183%.
In the case of `CS(=O)(=O)NC(=O)CCC/C=C\C[C@H]1C(=O)C[C@@H](O)[C@@H]1/C=C/[C@H](O)COc1ccccc1`, the “fluorescence, % of fluorescein” value is -0.0061%.
In the case of `CC(=C\c1ccccc1)/C=C1/SC(=S)N(CC(=O)O)C1=O`, the “fluorescence, % of fluorescein” value is -0.0351%.
In the case of `CO[C@@H]1[C@@H](O[C@@H]2O[C@H](C)[C@@H](O[C@H]3C[C@@](C)(O)[C@@H](OC(=O)CC(C)C)[C@H](C)O3)[C@H](N(C)C)[C@H]2O)[C@@H](CC=O)C[C@@H](C)[C@@H](O)/C=C/C=C/C[C@@H](C)OC(=O)C[C@H]1O`, the Potency result was “inactive”.
Take `O=C(Cc1cccs1)N[C@@H]1C(=O)N2C(C(=O)[O-])=C(C[n+]3ccccc3)CS[C@H]12`: the “fluorescence, % of fluorescein” value was 0.321%.
In the case of `CCCCCCCCCCCCCCCCCC(=O)OC[C@@H](O)[C@H]1OC[C@H](O)[C@H]1O`, the “fluorescence, % of fluorescein” value was -0.203%.
Consider `CO[C@H]1C[C@H](O[C@@H]2/C(C)=C/C[C@@H]3C[C@@H](C[C@]4(CC[C@H](C)[C@@H](C5CCCCC5)O4)O3)OC(=O)[C@@H]3C=C(C)/C(=N/O)[C@H]4OC/C(=C\C=C\[C@@H]2C)[C@]43O)O[C@@H](C)[C@@H]1O`, for which the “fluorescence, % of fluorescein” value was 0.0456%.
Take `CO[C@@H]1[C@@H](O[C@@H]2O[C@H](C)[C@@H](O[C@H]3C[C@@](C)(O)[C@@H](O)[C@H](C)O3)[C@H](N(C)C)[C@H]2O)[C@@H](CC=O)C[C@@H](C)[C@@H](O[C@@H]2CC[C@H](N(C)C)[C@@H](C)O2)/C=C/C=C/C[C@@H](C)OC(=O)C[C@H]1O`: the “fluorescence, % of fluorescein” value was 0.0434% [at 18.6 µM].
Consider `CN(C)CCOc1ccccc1Cc1ccccc1` (tested in a mixture with another compound), for which the “fluorescence, % of fluorescein” value was 0.0155%.
On the same count and under the same terms, then `CC[C@@H](C(=O)O)[C@@H]1O[C@@H]([C@@H](C)[C@H](O)[C@H](C)C(=O)[C@H](CC)[C@H]2O[C@]3(C=C[C@@H](O)[C@]4(CC[C@@](C)([C@H]5CC[C@](O)(CC)[C@H](C)O5)O4)O3)[C@H](C)C[C@@H]2C)[C@@H](C)C[C@@H]1C`, with 0.027%; and `CN(CCO)CC(O)Cn1cnc2c1c(=O)n(C)c(=O)n2C` (stereo not given) (tested in a mixture with another compound), with -0.226%; and `CCN(CC)CCC(=O)N1c2ccccc2Sc2ccc(C(F)(F)F)cc21`, with 0.0088%.
Regarding `CN1CCN(CCCN2c3ccccc3Sc3ccccc32)CC1`, the “fluorescence, % of fluorescein” value was 0.165%.
As to `CCOC(=O)[C@H](CS)NCCN[C@@H](CS)C(=O)OCC`, the “fluorescence, % of fluorescein” value is 0.0167%.
In the case of `CO[C@H]1C[C@@H]2CC[C@@H](C)[C@@](O)(O2)C(=O)C(=O)N2CCCC[C@H]2C(=O)O[C@H]([C@H](C)C[C@@H]2CC[C@@H](OCCO)[C@H](OC)C2)CC(=O)[C@H](C)/C=C(\C)[C@@H](O)[C@@H](OC)C(=O)[C@H](C)C[C@H](C)/C=C/C=C/C=C/1C`, the “fluorescence, % of fluorescein” value was 0.0123%.
In the case of `CCCCC[C@H](O)/C=C/[C@H]1[C@H](O)CC(=O)[C@@H]1CCCCCCC(=O)O`, the “fluorescence, % of fluorescein” value is 0.0576% [at 18.6 µM].
For the compound `CC(NNC(=O)c1ccccc1)c1ccccc1` (stereo not given), the “fluorescence, % of fluorescein” value was -0.107%.
Still for that read-out and setting: with `Cn1cc(NC(=O)c2cc(NC(=O)c3cc(NC=O)cn3C)cn2C)cc1C(=O)NCCC(=N)N` the figure was 0.0005%.
With `CNC(C)[C@@H]1CC[C@@H](N)[C@@H](O[C@H]2[C@H](O)[C@@H](O[C@H]3OC[C@](C)(O)[C@H](NC)[C@H]3O)[C@H](N)C[C@@H]2N)O1` (stereo not given in full), the “fluorescence, % of fluorescein” value is 0.0316% [at 18.6 µM].
Still for that read-out and setting: then `COC(=O)C1=C(C)NC(C)=C(C(=O)O[C@H]2CCN(Cc3ccccc3)C2)[C@H]1c1cccc([N+](=O)[O-])c1`, with 0.0038%; and `CN(C)CCCN1c2ccccc2C(C)(C)c2ccccc21`, with 0.124%.
Take `CO[C@H]1C=CO[C@@]2(C)Oc3c(C)c(O)c4c(O)c(c5c(nc6cc(C)ccn65)c4c3C2=O)NC(=O)/C(C)=C\C=C[C@H](C)[C@H](O)[C@@H](C)[C@@H](O)[C@@H](C)[C@H](OC(C)=O)[C@@H]1C`: the “fluorescence, % of fluorescein” value was -0.197%.
On the same count and under the same terms, then `CC1=C(/C=C/C(C)=C/C=C/C(C)=C/C=C/C=C(C)/C=C/C=C(C)/C=C/C2=C(C)C[C@@H](O)CC2(C)C)C(C)(C)C[C@H](O)C1`, with 0.072%; and `CC(CN1c2ccccc2Sc2cccnc21)N(C)C` (stereo not given), with 0.0028%.
With `Oc1cc(O)cc(O)c1`, the “fluorescence, % of fluorescein” value is 0.122%.
The same measure, in the same setting: with `CC1(C)N=C(N)N=C(N)N1c1ccc(Cl)cc1` the figure was -0.127%; with `CC(C)CN(C[C@@H](O)[C@H](Cc1ccccc1)NC(=O)O[C@H]1CO[C@H]2OCC[C@H]21)S(=O)(=O)c1ccc(N)cc1`, 0.0088%.
`CN(C)C(=O)CCSC(SCCC(=O)O)c1cccc(/C=C/c2ccc3ccc(Cl)cc3n2)c1` (stereo not given): the “fluorescence, % of fluorescein” value is -0.0568%.
Same read-out and setting: with `C/C=C1\NC(=O)[C@H]2CSSCC/C=C/[C@H](CC(=O)N[C@H](C(C)C)C(=O)N2)OC(=O)C(C(C)C)NC1=O` (stereo not given in full) the figure was -0.0292%; with `CN(CC(=O)N1CCOCC1)Cc1c(Cl)cccc1NC(=O)c1ccccc1`, 0.0639%.
Take `CC(Oc1ccccc1)C(=O)N[C@@H]1C(=O)N2[C@@H]1SC(C)(C)[C@@H]2C(=O)O` (stereo not given in full): the “fluorescence, % of fluorescein” value was -0.069% [at 18.6 µM].
On to `CCNC(=O)[C@@H]1CCCN1C(=O)[C@H](CCCN=C(N)N)NC(=O)[C@H](CC(C)C)NC(=O)[C@@H](Cc1c[nH]c2ccccc12)NC(=O)[C@H](Cc1ccc(O)cc1)NC(=O)[C@H](CO)NC(=O)[C@H](Cc1c[nH]c2ccccc12)NC(=O)[C@H](Cc1cnc[nH]1)NC(=O)[C@@H]1CCC(=O)N1`, for which the “fluorescence, % of fluorescein” value is -0.0156%.
